# According to PubChem BioAssay (NCI):
# Compounds without any hit were thinned out: in the full panel of roughly 83,000, 20% have a hit.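 96-well plates, one dose, 48 hours. Percent growth reported; active if below 10.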 Unmarked numbers belong to inactive results. Calls of active or inactive are those of the source.
# Test system: IGROV1 ovarian
# Assay: NCI-60 one-dose screen, 48 h (100 = growth as untreated, 0 = no growth, -100 = all killed)
# Conditions: 10 µM unless noted
row,SMILES,growth
1,CC(=O)Nc1ccc(O)c(C)c1,110%
2,O=C(c1cccc(C(=O)c2ccc3c4c(cccc24)C(=O)N(c2ccccc2)C3=O)c1)c1ccc2c3c(cccc13)C(=O)N(c1ccccc1)C2=O,104%
3,Cc1ccc(S(=O)(=O)Oc2ccc3sc4c(CO)ccc(NCCN(C)C)c4c(=O)c3c2)cc1,-74.1% [100 µM] (active)
4,O=C1NC(=O)/C(=C\c2ccncc2)N1,109%
5,O=C(c1ccccc1O)N1CCCC1,103%
6,C1Cc2onc(-c3noc4c3CCC4)c2C1,114%
7,O=S(=O)(O)c1ccc(O)c(C2CCCCC2)c1,107%
8,CNc1ccccc1C(=O)N/N=C/C=C/c1ccccc1,23%
9,O=C(O)CC1=CCCCC1,96.1%
10,CC(C)c1ccc(C(=O)OCCCl)cc1,109%
11,CCCCCCCCNC(=O)C(C)C,107%
12,Cc1ccc(C)c2c1CCC2=O,117%
13,CC1(C)CCC(C)(C)NC(=S)N1,121%
14,COc1ccc(/C=N/NC(=O)COCC(=O)N/N=C/c2ccc(OC)cc2)cc1,110%
15,Cc1ccccc1NC(=O)Oc1ccc(Cl)cc1C(=O)c1ccccc1,101%
16,CC(=O)c1cccs1,110%
17,CSc1cnc2ccccc2n1,104%
18,CCCC(OC(C)=O)c1ccc2c(c1)OCO2 (centres undefined),104%
19,CC(C)N(C(=O)c1ccccc1)C(C)C,116%

row,SMILES,growth
1,O=C(O)c1ccc(OCc2ccccc2)cc1,91.1%
2,COc1cc(C(=O)O)c(O)c(C(C)(C)C)c1,107%
3,CC1(C)OC2C(CO)OC(n3ccc(=O)[nH]c3=O)C2O1 (centres undefined),101%
4,Cc1cccnc1NC1OC(=O)c2ccccc21 (centres undefined),101%
5,NS(=O)(=O)c1cc(=O)[nH]c(=O)[nH]1,121%
6,CCC1CCC(C)NC1 (centres undefined),110%
7,Cc1ccc2[nH]c3ccccc3c2c1,107%
8,C=C1C(=O)C2CCN1CC2,122%
9,C=CCNC(=S)N/C=C(/C(=O)c1ccccc1)c1ccccc1,106%
10,CCc1ccccc1C(=O)N(CC)CC,103%
11,CN(C)CCOC(=O)Nc1ccc(Cc2ccc(NC(=O)OCCN(C)C)cc2)cc1,83.2% [100 µM]
12,CC(C)NC(=O)OCc1c(COC(=O)NC(C)C)c(-c2ccc(Cl)cc2)n2c1CCC2,70.3%
13,Nc1ccc2c(c1)Cc1cc(N)c(N)cc1-2,97.9%
14,CCOC(=O)C(=O)CC(=O)c1ccccc1,93.3%
15,CCNc1ncnc2[nH]ncc12,124%
16,COc1nc(Nc2cccc(C(F)(F)F)c2)nc(OC)n1,93.1%
17,CC(=O)c1cccc(O)c1,106%
18,CC(C)c1ccccc1NC(=O)N1CCC(C(C)C)CC1,106%

# Test system: OVCAR-3 ovarian
# Assay: as above
# Conditions: 10 µM unless noted
row,SMILES,growth
1,CC(=O)Nc1ccc(O)c(C)c1,107%
2,O=C(c1cccc(C(=O)c2ccc3c4c(cccc24)C(=O)N(c2ccccc2)C3=O)c1)c1ccc2c3c(cccc13)C(=O)N(c1ccccc1)C2=O,98.8%
3,Cc1ccc(S(=O)(=O)Oc2ccc3sc4c(CO)ccc(NCCN(C)C)c4c(=O)c3c2)cc1,-79.3% [100 µM] (active)
4,O=C1NC(=O)/C(=C\c2ccncc2)N1,94.3%
5,O=C(c1ccccc1O)N1CCCC1,110%
6,C1Cc2onc(-c3noc4c3CCC4)c2C1,115%
7,O=S(=O)(O)c1ccc(O)c(C2CCCCC2)c1,113%
8,CNc1ccccc1C(=O)N/N=C/C=C/c1ccccc1,-23.7% (active)
9,O=C(O)CC1=CCCCC1,101%
10,CC(C)c1ccc(C(=O)OCCCl)cc1,123%
11,CCCCCCCCNC(=O)C(C)C,109%
12,Cc1ccc(C)c2c1CCC2=O,96.7%
13,CC1(C)CCC(C)(C)NC(=S)N1,111%
14,COc1ccc(/C=N/NC(=O)COCC(=O)N/N=C/c2ccc(OC)cc2)cc1,108%
15,Cc1ccccc1NC(=O)Oc1ccc(Cl)cc1C(=O)c1ccccc1,95.3%
16,CC(=O)c1cccs1,103%
17,CSc1cnc2ccccc2n1,107%
18,CCCC(OC(C)=O)c1ccc2c(c1)OCO2 (centres undefined),105%
19,CC(C)N(C(=O)c1ccccc1)C(C)C,108%

row,SMILES,growth
1,O=C(O)c1ccc(OCc2ccccc2)cc1,118%
2,COc1cc(C(=O)O)c(O)c(C(C)(C)C)c1,104%
3,CC1(C)OC2C(CO)OC(n3ccc(=O)[nH]c3=O)C2O1 (centres undefined),107%
4,Cc1cccnc1NC1OC(=O)c2ccccc21 (centres undefined),107%
5,NS(=O)(=O)c1cc(=O)[nH]c(=O)[nH]1,116%
6,CCC1CCC(C)NC1 (centres undefined),104%
7,Cc1ccc2[nH]c3ccccc3c2c1,104%
8,C=C1C(=O)C2CCN1CC2,85.2%
9,C=CCNC(=S)N/C=C(/C(=O)c1ccccc1)c1ccccc1,112%
10,CCc1ccccc1C(=O)N(CC)CC,110%
11,CN(C)CCOC(=O)Nc1ccc(Cc2ccc(NC(=O)OCCN(C)C)cc2)cc1,90.4% [100 µM]
12,CC(C)NC(=O)OCc1c(COC(=O)NC(C)C)c(-c2ccc(Cl)cc2)n2c1CCC2,66%
13,Nc1ccc2c(c1)Cc1cc(N)c(N)cc1-2,112%
14,CCOC(=O)C(=O)CC(=O)c1ccccc1,106%
15,CCNc1ncnc2[nH]ncc12,112%
16,COc1nc(Nc2cccc(C(F)(F)F)c2)nc(OC)n1,103%
17,CC(=O)c1cccc(O)c1,115%
18,CC(C)c1ccccc1NC(=O)N1CCC(C(C)C)CC1,113%
